These results are taken from PubChem BioAssay (NCI).

Several values for one entry are separate records, joined by “and”; a condition that tells them apart may be missing. Equal values may be shown once. Compounds without any hit were thinned out: in the full panel of roughly 83,000, 20% have a hit.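 A percent growth of 40 corresponds to 60% growth inhibition; 0 means no net growth; -100 means all cells died. Active threshold: below 10.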 Activity calls are given as the source filed them.

For one assay, the system named is ACHN renal. Description: NCI-60 one-dose screen, 48 h (100 = growth as untreated, 0 = no growth, -100 = all killed). Particulars: 0.25 µM. Here is the method:
Growth inhibition of the ACHN human tumor cell line is measured as a screen for anti-cancer activity. Cells are grown in 96 well plates and exposed to the test compound for 48 hours. Compounds are tested at a single concentration, which is 10^-5 M for most compounds. The reported endpoint is percent growth (GI% or GIPRCNT), where numbers from 0 - 100% represent growth inhibition, and numbers from -100% - 0 represent cell death. For example, a value of 40 represents 60% growth inhibition. A value of 0 means no net growth occurred over the course of the experiment. A value of -40 indicates 40% of cells at the beginning of the experiment died by the end of the experiment. A value of -100 means all cells are dead at the end of the experiment.
NCI-60 Human Tumor Cell Lines Screen was performed using the standard one-dose NCI protocol, which is described in more detail at https://dtp.cancer.gov/discovery_development/nci-60/default.htm.
Compounds with GIPRCNT values below 10 were considered active. Activity score was based on GIPRCNT using the following formula: […]
Score is 0 for GIPRCNT values of 100 or above, 50 for GIPRCNT values of 0, and 100 for GIPRCNT values of -100.
On to `CCCCCCCCCCCCCCCc1ccc(Cl)c(O)c1Cl` (tested in a mixture with another compound), for which the growth was 34% (inactive).

Still in this assay, the particulars now being: 10 µM.
For the compound `COc1ccc(Cl)cc1C(=O)NCCc1ccc(S(=O)(=O)NC(=O)NC2CCCCC2)cc1`, the growth is 96.9% (inactive) and 101% (inactive).

With `CC1(C)OB(c2ccc(Cn3cc(F)c(=O)[nH]c3=O)cc2)OC1(C)C`, the growth was 103% (inactive).

In the case of `CCCCCCCCCCCCCCCc1ccc(Cl)c(O)c1Cl` (tested in a mixture with another compound), the growth is 108% (inactive).

Turning to `Cc1[nH]c(-c2nc3ccccc3[nH]2)c(C)c1C(=O)NC(C)C1CCCCC1` (stereo not given), the growth was 99% (inactive).

Still in this assay, the particulars now being: 10 µM unless noted.
As to `Fc1ccccc1Nc1n[nH]c(=S)s1`, the growth is 110% (inactive).

As for `CCNC(=O)Nc1ccc(-c2nc3c(c(N4CCOC[C@@H]4C)n2)CCN(C2COC2)C3)cc1`, the growth was 34.6% (inactive) and 7.24% (active).

Turning to `N/C(=N\N=C\c1ccc2c(c1)OCO2)N/N=C\c1ccc2c(c1)OCO2`, the growth was 111% (inactive) and 97.7% (inactive).

With `CN(C)c1ccc(/C=C(\C#N)c2ccccc2)cc1`, the growth is 50.3% (inactive) and 65.3% (inactive) and 52.2% (inactive).

For the compound `CCOc1ccc(Nc2c3ccccc3nc3ccccc23)cc1`, the growth was 84.9% (inactive) and -30.4% (active) and 6.25% (active).

In the case of `O=C(Nc1ccc([N+](=O)[O-])cc1Cl)c1cc(Cl)ccc1O`, the growth was -3.01% (active) and 8.03% (active).

`O=C1OC2(c3ccccc31)c1ccc(O)c(O)c1Oc1c2ccc(O)c1O`: the growth was 101% (inactive) and 113% (inactive).

`CC(O)Cn1cnc2c1c(=O)n(C)c(=O)n2C` (stereo not given): the growth is 98% (inactive).

As for `O=C(O)C1C2C=CC(C2)C1C(=O)O` (stereo not given), the growth is 111% (inactive) and 33.6% (inactive) and 97.6% (inactive).

In the case of `CCOC(=O)C(CNc1ccccc1)C(=O)OCC`, the growth was 102% (inactive).

Consider `CCOC(=O)Nc1ccc2c(c1)/C(=N\NC(N)=S)c1ccccc1-2`, for which the growth is 56.8% (inactive) and 68.7% (inactive).

Take `CCC(C)C1(C2CCCC2)NC(=O)NC1=O` (stereo not given): the growth was 111% (inactive) and 108% (inactive).

In the case of `COC(=O)/C=C/c1cc(O)c2c(c1)C(C(=O)OC)C(c1ccc(O)c(O)c1)O2` (stereo not given), the growth is 26.2% (inactive) and 27.2% (inactive).

Turning to `O=CC(O)C(O)C(O)CO` (stereo not given), the growth is 98.7% (inactive) and 98.1% (inactive).

In the case of `CC(=O)Nc1cc(S(=O)(=O)O)cc2cc(S(=O)(=O)O)c(N=Nc3ccccc3)c(O)c12`, the growth was 106% (inactive) and 108% (inactive).

With `O=C(O)C1(C(=O)O)CCC1.[NH2-].[NH2-].[Pt+2]`, the growth is 96.4% (inactive) and 103% (inactive).

For the compound `S=C(S)N1CCCC1`, the growth is 125% (inactive) and 110% (inactive).

As for `CC(C)CNC(=O)c1ccccc1C(=O)NC1(C(=O)NCC(C)C)CCCC1`, the growth is 102% (inactive) and 104% (inactive).

With `N#C/C(=C1C=C/C(=N/O)C(Br)=C/1)c1ccccc1`, the growth was 24.5% (inactive).

For the compound `O=C(c1ccc(Cl)cc1)C(NCCO)c1ccc(Cl)cc1` (stereo not given), the growth was 120% (inactive) and 102% (inactive).

For `COc1ccc(S(=O)(=O)N2CCOCC2)cc1NC(=O)c1[nH]c(C)c2c1CCCCC2=O`, the growth is 107% (inactive) and 50.6% (inactive).

Take `CCN(CC)CCNc1ccc(C)c2sc3ccccc3c(=O)c12` (tested in a mixture with another compound): the growth is 16.7% (inactive) and 10.4% (inactive).

For `CCOc1ccc2nc3cc(N)ccc3c(N)c2c1`, the growth is 90% (inactive) and 83.7% (inactive).

As for `O=C(CN1CCOCC1)N1CCOCC1`, the growth was 108% (inactive) and 98.9% (inactive).

For `Nc1cc2c(cc1N)-c1ccccc1C2`, the growth is 82.6% (inactive) and 88.3% (inactive).

For the compound `Oc1nc(NCCc2ccccc2)sc1/C=C1\C=Nc2ncccc21`, the growth was -12% (active) and 16% (inactive).

Regarding `NC(=S)NN=C1CCC(C2CCCCC2)CC1` (stereo not given), the growth was 100% (inactive) and 98.8% (inactive).

In the case of `CN1CCN(C2CCN(C(=O)Nc3cc(Oc4ccc(NC(=O)C5(C(=O)Nc6ccc(F)cc6)CC5)c(F)c4)ccn3)CC2)CC1`, the growth is -3.96% (active) and 53.5% (inactive).

In the case of `COc1ccc2nc(Cl)cc(C)c2c1`, the growth is 105% (inactive) and 118% (inactive).

Consider `CC(=O)c1ccccc1O`, for which the growth is 105% (inactive) and 101% (inactive) and 104% (inactive).

On to `CNC(=O)c1ccc(C)c(-n2c(C)cc(OCc3ccc(F)cc3F)c(Br)c2=O)c1`, for which the growth is 68.6% (inactive) and 88.2% (inactive).

For `Cn1c(SSc2ccc(-c3cccnc3)n2C)ccc1-c1cccnc1`, the growth was 119% (inactive) and 108% (inactive).

The assay is the same for the next values; noted with them: 50 µM.
Consider `CC1(C)OB(c2ccc(Cn3cc(F)c(=O)[nH]c3=O)cc2)OC1(C)C`, for which the growth was 92.1% (inactive).

Still in this assay, the particulars now being: 100 µM.
For `COc1ccc(Cl)cc1C(=O)NCCc1ccc(S(=O)(=O)NC(=O)NC2CCCCC2)cc1`, the growth is 54.8% (inactive).

In the case of `Cc1[nH]c(-c2nc3ccccc3[nH]2)c(C)c1C(=O)NC(C)C1CCCCC1` (stereo not given), the growth is -90.9% (active).
